Records with an inconclusive call do not appear. A call without a number means that no potency is given here. Calls of active or inactive are those of the source. Calls come from the whole dose curve; as a rule, active = well fitted curve in the direction sought with a large enough effect; inconclusive = small, poorly fitted or top-dose-only effect, or another doubt; inactive = no such curve, though single readings can be large or run the other way.
Potency is the fitted concentration of half-maximal effect.

phosphoglycerate mutase (Leishmania major), sequence (Q4Q090 1-553): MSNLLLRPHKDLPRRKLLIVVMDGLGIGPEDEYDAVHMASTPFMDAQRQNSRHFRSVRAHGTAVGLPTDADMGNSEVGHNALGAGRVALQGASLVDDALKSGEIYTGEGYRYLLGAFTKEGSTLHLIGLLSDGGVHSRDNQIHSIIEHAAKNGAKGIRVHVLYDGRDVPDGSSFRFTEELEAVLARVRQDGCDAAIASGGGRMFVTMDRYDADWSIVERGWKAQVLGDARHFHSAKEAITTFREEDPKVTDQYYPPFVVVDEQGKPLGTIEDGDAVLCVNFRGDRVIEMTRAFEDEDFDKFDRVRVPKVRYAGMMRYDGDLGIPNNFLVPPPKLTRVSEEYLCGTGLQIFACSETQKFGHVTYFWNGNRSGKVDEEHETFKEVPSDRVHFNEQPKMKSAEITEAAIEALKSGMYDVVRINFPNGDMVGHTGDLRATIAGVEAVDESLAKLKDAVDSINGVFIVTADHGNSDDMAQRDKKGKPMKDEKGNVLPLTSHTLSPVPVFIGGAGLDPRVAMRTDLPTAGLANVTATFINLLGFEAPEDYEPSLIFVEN

This assay deals with phosphoglycerate mutase (Leishmania major) (UniProt Q4Q090). The experiment in a line: qHTS Validation Assay to Find Inhibitors of Phosphoglycerate Mutase (AID 504548). The following applies: biochemical enzyme activity; Potency: inhibition qHTS; series mostly up to 57.5 µM. The source says:
NIH Molecular Libraries Probe Production Network [MLPCN]
NIH Chemical Genomics Center [NCGC]
PI Name: Malcolm Walkinshaw, University of Edinburgh
Several species of the Trypanosomatidae family of parasitic protozoans cause a spectrum of diseases throughout the tropical and subtropical world. Sleeping sickness, caused by two subspecies of Trypanosoma brucei, is endemic to areas of sub-Saharan Africa, while Chagas disease, a manifestation of Trypanosoma cruzi infection, is prevalent throughout Central and South America. In addition, many species of Leishmania are responsible for a range of cutaneous and visceral diseases, causing ulcers, destructive lesions and kalaazar, a lethal infection of the viscera. Collectively, these organisms infect 30 million people worldwide (~500 million live in endemic areas), and account for ~130,000 deaths annually. Given their debilitating and prevalent nature, trypanosomatid parasites impose a heavy medical, economic and social burden on entire populations, primarily in the developing world. The problem is further exacerbated by the fact that existing treatments have progressed little in the past 50 years, and current drugs show high toxicity and poor efficacy.
Blood-stream stages of T. brucei are entirely dependent on glycolysis as a source of ATP, and the tricarboxylic acid cycle and oxidative phosphorylation are both repressed. Glycolysis in axenically cultured T. cruzi, representing the intracellular pathogenic stage, is also essential for these parasites. […] Previous studies have shown that the glycolytic enzyme, phosphoglycerate mutase (PGAM), is a viable target for drugs to kill these parasites. […] Furthermore, the cobalt centers present within PGAM are only found in trypanosomatid and plant PGAMs, and are known to be required for activity, thereby providing an additional target. Moreover, trypanosomatid PGAMs are completely different from the enzyme that performs the same function in humans: the parasite and host enzymes share no structural or even mechanistic features; specificity is therefore unlikely to be an issue.
NCGC Assay Protocol Summary:
Briefly, 3ul of substrate buffer (all columns) are dispensed into Greiner white solid bottom 1536-well assay plates. Compounds are then transferred via Kalypsys pin tool equipped with 1536-pin array (10nl slotted pins, V&P Scientific, San Diego, CA). Following addition of compound, 1ul of Lm PGAM (1.25nM final concentration, columns […]) is added to initiate the reaction; columns 3-4 receive only TEA buffer as negative controls. The plates are then incubated at room temperature for 45 minutes. Kinase-GloPlus reagent is added (2ul) and plates incubated for 10 minutes, before being transferred to a ViewLux high-throughput CCD imager (PerkinElmer) wherein single end-point measurements of luminescence are acquired using a clear filter. All reagents are diluted in an assay buffer consisting of 100 mM TEA (pH 7.6), 5 mM MgCl2 and 0.01% Tween-20.
A general note: In qHTS, concentration-response curves come from the screen itself.
For `O=C(O)[C@@H]1C[C@H](C(=O)O)N1`, the Potency entry was “inactive”.
`Cc1ccc(O)c(N=Nc2ccccc2)n1`: the Potency is 10.7 µM (active).
In the case of `CCCCC#Cc1nc(NC)c2ncn([C@@H]3O[C@H](CO)[C@@H](O)[C@H]3O)c2n1` it was “inactive”.
In the case of `C#CCN1C(C)=C(C(=O)OC)C(c2cccc([N+](=O)[O-])c2)C(C(=O)OCC)=C1C` (stereo not given) it was “inactive”; in that of `COc1ccc2c(c1)CCC1C2CC[C@@]2(C)C1CC[C@@H]2NCCCCCCN1C(=O)CCC1=O` (stereo not given in full), “inactive”; in that of `OC[C@H]1O[C@@H](n2cnc3c(Nc4ccccc4)ncnc32)[C@H](O)[C@@H]1O`, “inactive”.
In the case of `CC(=O)SCC[N+](C)(C)C` it was “inactive”; in that of `CCCCCCCCCCCCCCCC(=O)NCC(COP(=O)([O-])OCC[N+](C)(C)C)OCC` (stereo not given), “inactive”; in that of `N=C(N)SCCc1ccc(CCSC(=N)N)cc1`, “inactive”.
Turning to `CC(COc1ccc(/C=C/c2ccccc2)cc1)[N+](C)(C)C` (stereo not given), the Potency entry was “inactive”.
Then `O=C(O)/C=C/C(O)c1ccc(Cl)cc1` (stereo not given), with “inactive”; and `O=c1[nH]c2cc([N+](=O)[O-])c([N+](=O)[O-])cc2[nH]c1=O`, with “inactive”.
For the molecule `Oc1cc2c(cc1O)CN(C(=S)NCCc1ccc(Cl)cc1)CCC2`, the Potency entry is “inactive”.
Regarding `COc1cc(OC)c(/C=C2/C(=O)Nc3ccccc32)c(OC)c1`, the Potency entry is “inactive”.
In the case of `Fc1cccc(/C=N/N=C/c2cccc(F)c2)c1` it was “inactive”.
Then `CN(C)CCCO[C@@H]1[C@H]2OC(C)(C)O[C@H]2O[C@@H]1[C@H](O)CO`, with “inactive”; and `Nc1ncnc2c1ncn2[C@@H]1O[C@H](COP(=O)(O)CP(=O)(O)OP(=O)(O)O)[C@@H](O)[C@H]1O`, with “inactive”; and `O=[N+]([O-])c1ccc2c(c1)S(=O)(=O)C=C2`, with “inactive”.
Then `CN1C2CC(OC(=O)[C@H](CO)c3ccccc3)CC1C1OC12` (stereo not given in full), with “inactive”.
As to `CC(=O)N[C@H](C(=O)O)C(C)(C)SN=O`, the Potency entry is “inactive”.
For `CC[C@@H](C)[C@H]1O[C@]2(CC[C@H]1C)C[C@@H]1C[C@@H](CC=C(C)[C@@H](O[C@H]3C[C@H](OC)[C@@H](O[C@H]4C[C@H](OC)[C@@H](O)[C@H](C)O4)[C@H](C)O3)[C@@H](C)C=CC=C3CO[C@@H]4[C@H](O)C(C)=C[C@@H](C(=O)O1)[C@]34O)O2`, the Potency entry was “inactive”.
On to `CC(C)Cc1ccc([C@H](C)C(=O)O)cc1`, for which the Potency result was “inactive”.
Then `Nc1nc(Cl)nc2c1ncn2[C@@H]1O[C@H](COP(=O)(O)OP(=O)(O)OP(=O)(O)O)[C@@H](O)[C@H]1O`, with “inactive”; and `N=c1ccn2c(n1)O[C@H]1[C@H](O)[C@@H](CO)O[C@H]12`, with “inactive”; and `C[C@@H](CN1CCC(Cc2ccccc2)CC1)[C@@H](O)c1ccc(O)cc1`, with “inactive”.
Then `OC[C@H]1O[C@@H](n2cnc3c(NC4CCCC4)ncnc32)[C@H](O)[C@@H]1O`, with “inactive”; and `CC(C)NC[C@H](O)COc1cccc2[nH]ccc12`, with “inactive”.
In the case of `Cn1c(=O)c2[nH]c(-c3ccccc3)nc2n(C)c1=O` it was “inactive”; in that of `Cc1ccc(S(=O)(=O)/C=C/C#N)cc1`, “inactive”.
As to `CO/N=C(\C(=O)N[C@@H]1C(=O)N2C(C(=O)O)=C(COC(C)=O)CS[C@H]12)c1csc(N)n1`, the Potency result is “inactive”.
Then `Cc1ccc(C(=O)O[C@H](C(=O)O)[C@@H](OC(=O)c2ccc(C)cc2)C(=O)O)cc1` (tested in a mixture with another compound), with “inactive”; and `CC1OC1P(=O)(O)O` (stereo not given), with “inactive”.
As to `O=C(Nc1ccccc1)c1cc([N+](=O)[O-])ccc1Cl`, the Potency result is “inactive”.
In the case of `Cc1cc(NC(=O)Nc2ccc3c(ccn3C)c2)sn1` it was “inactive”; in that of `O=C(Nc1cccc(C(=O)Nc2ccc(S(=O)(=O)O)c3cc(S(=O)(=O)O)cc(S(=O)(=O)O)c23)c1)Nc1cccc(C(=O)Nc2ccc(S(=O)(=O)O)c3cc(S(=O)(=O)O)cc(S(=O)(=O)O)c23)c1`, “inactive”; in that of `COc1ccccc1CNCCCCCCNCCCCCCCCNCCCCCCNCc1ccccc1OC`, “inactive”.
In the case of `CCOC(=O)C1=C(C)NC(C)=C(C(=O)OCC)C1c1c(F)c(F)c(F)c(F)c1F` it was “inactive”; in that of `O=C1NC(=O)/C(=C/c2ccc(-c3ccc(F)cc3O)o2)S1`, “inactive”; in that of `COC1=C(OC)C(=O)c2ccccc2C1=O`, “inactive”.
Then `Fc1ccc(C(OCCCc2cnc[nH]2)c2ccc(F)cc2)cc1`, with “inactive”.
